According to PubChem BioAssay AID1159580 (chemical genetic matrix, 2015):
In all, about 5,500 compounds went through this assay and about 2,000 (36%) were called active. Another 18% or so got no clear call; they are omitted. This is one part of the list. A number with no mark means an inactive call. Cut-off read from the data, not from the text of the source: active = normalized growth mostly below about 0.91 (no sharp cut-off); inconclusive = no clear call, values can overlap the other calls; inactive = mostly above about 0.92.

Assay: chemical genetic growth profiling, strain panel (AID 1159580);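 note: tested at 20 µM; growth read once vehicle control cultures reached saturation at 30 °C; 1 = growth at the plate median or of vehicle wells; lower values mean less growth of the strain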
Details: growth OD

Structure (SMILES): CO[C@@H]1[C@@H](OC(N)=O)[C@@H](O)[C@H](Oc2ccc3c(O)c(NC(=O)c4ccc(O)c(CC=C(C)C)c4)c(=O)oc3c2C)OC1(C)C
- normalized growth (S. cerevisiae deletion strains, locus YJR043C, strain POL32, hits give low values): 1
- normalized growth (S. cerevisiae deletion strains, locus YJR066W, strain TOR1, hits give low values): 0.896
- normalized growth (S. cerevisiae deletion strains, locus YJR075W, strain HOC1, hits give low values): 1.02
- normalized growth (S. cerevisiae deletion strains, locus YKL009W, strain mrt4, hits give low values): 0.96
- normalized growth (S. cerevisiae deletion strains, locus YKL068W, hits give low values): 0.925 (active)
- normalized growth (S. cerevisiae deletion strains, locus YKL085W, strain MDH1 (second series), hits give low values): 0.949
- normalized growth (S. cerevisiae deletion strains, locus YKL085W, strain MDH1, hits give low values): 0.949
- normalized growth (S. cerevisiae deletion strains, locus YKL160W, strain elf1, hits give low values): 1.03
- normalized growth (S. cerevisiae deletion strains, locus YKL190W, strain CNB1, hits give low values): 0.993
- normalized growth (S. cerevisiae deletion strains, locus YKR001C, strain vps1, hits give low values): 0.99
- normalized growth (S. cerevisiae deletion strains, locus YKR026C, strain gcn3, hits give low values): 1.04
- normalized growth (S. cerevisiae deletion strains, locus YKR091W, strain srl3, hits give low values): 1.03
- normalized growth (S. cerevisiae deletion strains, locus YLL001W, strain dnm1, hits give low values): 1.04
- normalized growth (S. cerevisiae deletion strains, locus YLL026W, hits give low values): 1.04
- normalized growth (S. cerevisiae deletion strains, locus YLL041C, strain sdh2, hits give low values): 1.02
- normalized growth (S. cerevisiae deletion strains, locus YLR027C, strain aat2, hits give low values): 1.03
- normalized growth (S. cerevisiae deletion strains, locus YLR039C, strain RIC1, hits give low values): 0.962
- normalized growth (S. cerevisiae deletion strains, locus YLR058C, strain SHM2, hits give low values): 1.01
- normalized growth (S. cerevisiae deletion strains, locus YLR102C, strain apc9, hits give low values): 0.993
- normalized growth (S. cerevisiae deletion strains, locus YLR113W, strain HOG1, hits give low values): 0.793 (active)
- normalized growth (S. cerevisiae deletion strains, locus YLR221C, strain rsa3, hits give low values): 1.02
- normalized growth (S. cerevisiae deletion strains, locus YLR258W, strain gsy2, hits give low values): 1.03
- normalized growth (S. cerevisiae deletion strains, locus YLR262C, strain YPT6 (second series), hits give low values): 1.02
- normalized growth (S. cerevisiae deletion strains, locus YLR262C, strain YPT6, hits give low values): 0.968
- normalized growth (S. cerevisiae deletion strains, locus YLR268W, strain sec22, hits give low values): 0.955
- normalized growth (S. cerevisiae deletion strains, locus YLR320W, strain mms22, hits give low values): 1.04
- normalized growth (S. cerevisiae deletion strains, locus YLR330W, strain CHS5, hits give low values): 1.03
- normalized growth (S. cerevisiae deletion strains, locus YLR342W, strain FKS1 (second series), hits give low values): 1.04
- normalized growth (S. cerevisiae deletion strains, locus YLR342W, strain FKS1, hits give low values): 1.03
- normalized growth (S. cerevisiae deletion strains, locus YLR357W, strain rsc2, hits give low values): 1.05
- normalized growth (S. cerevisiae deletion strains, locus YLR370C, strain arc18, hits give low values): 1.03
- normalized growth (S. cerevisiae deletion strains, locus YLR371W, strain rom2, hits give low values): 0.979
- normalized growth (S. cerevisiae deletion strains, locus YLR384C, strain iki3, hits give low values): 1.04
- normalized growth (S. cerevisiae deletion strains, locus YLR418C, strain cdc73, hits give low values): 1
- normalized growth (S. cerevisiae deletion strains, locus YML016C, strain PPZ1, hits give low values): 1.02
- normalized growth (S. cerevisiae deletion strains, locus YML032C, strain rad52, hits give low values): 0.99
- normalized growth (S. cerevisiae deletion strains, locus YML120C, strain ndi1, hits give low values): 1.02
- normalized growth (S. cerevisiae deletion strains, locus YML124C, strain tub3, hits give low values): 1
- normalized growth (S. cerevisiae deletion strains, locus YMR058W, strain fet3, hits give low values): 1.03
- normalized growth (S. cerevisiae deletion strains, locus YMR078C, strain ctf18, hits give low values): 0.997
- normalized growth (S. cerevisiae deletion strains, locus YMR125W, strain sto1, hits give low values): 1.02
- normalized growth (S. cerevisiae deletion strains, locus YMR129W, hits give low values): 1.03
- normalized growth (S. cerevisiae deletion strains, locus YMR205C, strain PFK2, hits give low values): 1.05
- normalized growth (S. cerevisiae deletion strains, locus YMR223W, strain ubp8, hits give low values): 1.03
- normalized growth (S. cerevisiae deletion strains, locus YMR231W, strain pep5, hits give low values): 1.03
- normalized growth (S. cerevisiae deletion strains, locus YMR307W, strain GAS1, hits give low values): 1.02
- normalized growth (S. cerevisiae deletion strains, locus YNL067W, strain RPL9B, hits give low values): 0.989
- normalized growth (S. cerevisiae deletion strains, locus YNL071W, strain lat1, hits give low values): 1.04
- normalized growth (S. cerevisiae deletion strains, locus YNL128W, strain TEP1, hits give low values): 0.945
- normalized growth (S. cerevisiae deletion strains, locus YNL183C, strain NPR1, hits give low values): 0.847
- normalized growth (S. cerevisiae deletion strains, locus YNL209W, strain ssb2, hits give low values): 1.04
- normalized growth (S. cerevisiae deletion strains, locus YNL233W, strain BNI4, hits give low values): 1.02
- normalized growth (S. cerevisiae deletion strains, locus YNL248C, strain rpa49, hits give low values): 1.02
- normalized growth (S. cerevisiae deletion strains, locus YNL250W, strain rad50, hits give low values): 0.956
- normalized growth (S. cerevisiae deletion strains, locus YNL271C, strain bni1, hits give low values): 0.986
- normalized growth (S. cerevisiae deletion strains, locus YNL298W, strain CLA4, hits give low values): 0.997
- normalized growth (S. cerevisiae deletion strains, locus YNL307C, strain MCK1, hits give low values): 0.991
- normalized growth (S. cerevisiae deletion strains, locus YNL322C, strain KRE1 (second series), hits give low values): 1.01
- normalized growth (S. cerevisiae deletion strains, locus YNR049C, strain mso1, hits give low values): 1.04
- normalized growth (S. cerevisiae deletion strains, locus YNR052C, strain pop2, hits give low values): 0.978
- normalized growth (S. cerevisiae deletion strains, locus YOL006C, strain TOP1, hits give low values): 0.965
- normalized growth (S. cerevisiae deletion strains, locus YOL012C, strain htz1): 1
- normalized growth (S. cerevisiae deletion strains, locus YOL147C, strain pex11, hits give low values): 1.01
- normalized growth (S. cerevisiae deletion strains, locus YOR001W, strain rrp6, hits give low values): 0.979
- normalized growth (S. cerevisiae deletion strains, locus YOR061W, strain CKA2, hits give low values): 1.01
- normalized growth (S. cerevisiae deletion strains, locus YOR069W, strain VPS5, hits give low values): 1.01
- normalized growth (S. cerevisiae deletion strains, locus YOR070C, strain gyp1, hits give low values): 1.03
- normalized growth (S. cerevisiae deletion strains, locus YOR080W, strain dia2, hits give low values): 1.04
- normalized growth (S. cerevisiae deletion strains, locus YOR083W, strain WHI5, hits give low values): 1.03
- normalized growth (S. cerevisiae deletion strains, locus YOR106W, strain vam3, hits give low values): 1.02
- normalized growth (S. cerevisiae deletion strains, locus YOR136W, strain idh2, hits give low values): 1
- normalized growth (S. cerevisiae deletion strains, locus YOR144C, strain elg1, hits give low values): 1
- normalized growth (S. cerevisiae deletion strains, locus YOR184W, strain ser1, hits give low values): 0.987
- normalized growth (S. cerevisiae deletion strains, locus YOR231W, strain MKK1, hits give low values): 0.882
- normalized growth (S. cerevisiae deletion strains, locus YOR265W, strain rbl2, hits give low values): 1.02
- normalized growth (S. cerevisiae deletion strains, locus YOR270C, strain vph1, hits give low values): 0.927
- normalized growth (S. cerevisiae deletion strains, locus YOR290C, strain snf2, hits give low values): 1.05
- normalized growth (S. cerevisiae deletion strains, locus YOR316C, strain cot1, hits give low values): 0.987
- normalized growth (S. cerevisiae deletion strains, locus YPL051W, strain arl3, hits give low values): 1.05
- normalized growth (S. cerevisiae deletion strains, locus YPL055C, strain LGE1, hits give low values): 0.991
- normalized growth (S. cerevisiae deletion strains, locus YPL078C, strain atp4, hits give low values): 1.02
- normalized growth (S. cerevisiae deletion strains, locus YPL106C, strain sse1, hits give low values): 1.05
- normalized growth (S. cerevisiae deletion strains, locus YPL240C, strain hsp82, hits give low values): 1.02
- normalized growth (S. cerevisiae deletion strains, locus YPL256C, strain CLN2, hits give low values): 0.861
- normalized growth (S. cerevisiae deletion strains, locus YPR119W, strain clb2, hits give low values): 1.01
- normalized growth (S. cerevisiae deletion strains, locus YPR141C, strain kar3, hits give low values): 0.962
- normalized growth (S. cerevisiae deletion strains, locus YPR163C, strain tif3, hits give low values): 0.996
- normalized growth (S. cerevisiae deletion strains, locus YPR167C, strain met16, hits give low values): 0.999
- normalized growth (S. cerevisiae deletion strains, strain wtn01, hits give low values): 0.984
- normalized growth (S. cerevisiae strains, strain wild type, hits give low values): 1.02
